# Screen size: about 68,000 compounds; about 2,700 (4%) showed an effect of 50% or more. The sample holds strong results, similar compounds and a random draw of the others, so the mix is not that of the screen.
# Tested on: Plasmodium berghei
# Test: Screen against P. berghei liver stage (PbLuc), transformed with Luciferase, at 2uM
# Assay type: functional, HepG2
# Conditions: tested at 2 uM
row,Structure (SMILES),INHIBITION [%]
1,Cc1nn(C)c2c(NCc3ccccn3)nc(C(C)C)nc12,72.41
2,CNS(=O)(=O)c1ccsc1C(=O)OC,-12.44
3,CS(=O)(=O)N1CCOCC12CCN(Cc1ccc(F)cc1)CC2,-12.74
4,Cc1nc(C2CCCN2C(=O)c2cc3c(s2)CCC3)no1 (stereo unspecified),16.89
5,Cc1ccc(C)c(CC(=O)NC2CCC(N3C(=O)CCC3=O)CC2)c1 (stereo unspecified),-37.65
6,CC(C)N1CCO[C@H]2CN(C(=O)c3ccoc3)C[C@H]21,-17.23
7,Cc1nc2c(cc1C(=O)O)CCN(CC1CC1)CC2,-14.21
8,CCc1nc(CN2CCCN(C(=O)c3ccccc3)CC2)cs1,-10.44
9,O=C(NCCNc1ncccn1)N1CCc2ccccc2C1,-17.17
10,Cc1noc(C(C)C)c1C(=O)NCc1ccc(N(C)C)c(F)c1,-9.17
11,O=C(Cn1cc(-c2ccccc2)ncc1=O)Nc1ncc[nH]1,-80.35
12,COCCN1C(=O)CCC12CCC(NCc1cccnc1OC)CC2 (stereo unspecified),12.95
13,CN(C)C(=O)N1CC[C@@H](O)[C@@H]1Cc1ccccc1,48.52
14,CCN1C[C@H]2[C@@H](C1)N(C(=O)Cc1ccsc1)CC[C@H]2OC,48.52
15,CCNC(=O)[C@@H]1C[C@H](N)CN1C(=O)c1c[nH]c2ccccc12,22.16
16,O=C(c1cn(CC(=O)N2CCCC2)c2ccccc12)C1CC1,54.29

row,Structure (SMILES),INHIBITION [%]
1,CN(CC(F)(F)F)C(=O)Cn1cc(NC(=O)C(C)(C)C)cn1,-48.48
2,COc1cccc(CN(Cc2ccco2)Cc2cnc(C)n2C)c1,-4.04
3,CNC(=O)CS(=O)(=O)Cc1ccc(OC)c(F)c1,69.67
4,O=C(OC1CCC1)c1ncccc1OCC(F)(F)F,21.72
5,O=C(CN1C=Nc2ccccc2S1(=O)=O)NC1CCCCC1,-4.97
6,Cc1ccc(-c2nnc(CN3CCOC(Cn4cncn4)C3)o2)cc1 (stereo unspecified),51.46
7,CC(C(=O)Nc1ncccn1)N1CCC(n2ccnc2)CC1 (stereo unspecified),61.56
8,c1ncn(CC2CCCCN2Cc2noc(C3CC3)n2)n1 (stereo unspecified),62.13
9,Cc1nc(S(=O)(=O)N2CCc3[nH]nc(CCC(C)C)c3C2)cn1C,26.75
10,O=C(CN1CC(c2nc(-c3ccco3)no2)C1)NCc1ccc(F)cc1,25.69
11,O=C1CC2(CCN(c3nncs3)C2)CN1c1cccc(F)c1 (stereo unspecified),21.75
12,CN(C)C(CNCc1nc(-c2ccsc2)no1)c1ccsc1 (stereo unspecified),6.82
13,CC(C)c1nccn1C(C)C(=O)NC1CCOCC1 (stereo unspecified),1.1
14,Cc1cc(C(=O)N2CCCC2)ccc1NCc1nc(CC(C)C)no1,58.05
15,COc1cccc2c1OCC(NC(=O)NCCc1ccccn1)C2 (stereo unspecified),40.59
